Laboratory results from PubChem BioAssay AID1159580 (chemical genetic matrix, 2015).
Several values for one entry are separate records, joined by “and”; a condition that tells them apart may be missing. Identical values can stand only once. The whole screen tested about 5,500 compounds, of which about 2,000 (36%) were called active. Another 18% or so got no clear call; they are omitted. Cut-off read from the data, not from the text of the source: active = normalized growth mostly below about 0.91 (no sharp cut-off); inconclusive = no clear call, values can overlap the other calls; inactive = mostly above about 0.92. The list shows a part of the results.

Assay: chemical genetic growth profiling, strain panel (AID 1159580);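 note: tested at 20 µM; growth read once vehicle control cultures reached saturation at 30 °C; 1 = growth at the plate median or of vehicle wells; lower values mean less growth of the strain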
Conditions: S. cerevisiae deletion strains, growth OD

Measured: normalized growth

Cc1ccnc(NS(=O)(=O)c2ccc(N)cc2)n1
inactive: locus YAL013W, strain DEP1, active compounds read low 1 | locus YAL021C, strain ccr4, active compounds read low 0.971 | locus YAL026C, strain drs2, active compounds read low 0.994 | locus YAL030W, strain snc1, active compounds read low 0.999 | locus YBL061C, strain skt5, active compounds read low 0.997 | locus YBR009C, strain hhf1, active compounds read low 1.01 | locus YBR021W, strain FUR4, active compounds read low 0.994 | locus YBR023C, strain chs3, active compounds read low 0.998 | locus YBR171W, strain sec66, active compounds read low 1.02 | locus YBR229C, strain ROT2, active compounds read low 1 | locus YBR231C, strain swc5, active compounds read low 1.01 | locus YBR279W, strain paf1, active compounds read low 1.01 | locus YCL011C, strain gbp2, active compounds read low 0.969 | locus YCL016C, strain dcc1, active compounds read low 0.968 | locus YCL029C, strain bik1, active compounds read low 1.02 | locus YCL061C, strain MRC1, active compounds read low 1.01 | locus YCL069W, strain vba3, active compounds read low 0.998 | locus YCR088W, strain abp1, active compounds read low 1 | locus YDL005C, strain med2, active compounds read low 1 | locus YDL035C, strain GPR1, active compounds read low 1.01 | locus YDL040C, strain nat1, active compounds read low 0.999 | locus YDL074C, strain BRE1, active compounds read low 0.978 | locus YDL101C, strain DUN1, active compounds read low 1.01 | locus YDL134C, strain PPH21, active compounds read low 1.01 | locus YDL185W, strain tfp1, active compounds read low 0.967 | locus YDL192W, strain arf1, active compounds read low 1.02 | locus YDR001C, strain nth1, active compounds read low 0.999 | locus YDR069C, strain doa4, active compounds read low 1.02 | locus YDR101C, strain arx1, active compounds read low 1.01 | locus YDR137W, strain rgp1, active compounds read low 1.03 | locus YDR150W, strain NUM1, active compounds read low 1 | locus YDR159W, strain sac3, active compounds read low 0.968 | locus YDR162C, strain NBP2, active compounds read low 1 | locus YDR195W, strain ref2 1 | locus YDR297W, strain sur2, active compounds read low 1.01 | locus YDR318W, strain mcm21, active compounds read low 1.02 | locus YDR334W, strain swr1, active compounds read low 0.995 | locus YDR335W, strain msn5, active compounds read low 0.986 | locus YDR388W, active compounds read low 1.01 | locus YDR392W, strain spt3, active compounds read low 0.887 | locus YDR502C, strain sam2, active compounds read low 1.01 | locus YEL003W, strain gim4, active compounds read low 1.02 | locus YEL037C, strain rad23, active compounds read low 1.01 | locus YEL061C, strain CIN8 (second series), active compounds read low 1 | locus YEL061C, strain CIN8, active compounds read low 1 | locus YER015W, strain faa2, active compounds read low 0.992 | locus YER016W, strain bim1, active compounds read low 1.01 | locus YER110C, active compounds read low 1.02 | locus YER111C, strain swi4, active compounds read low 0.998 | locus YER155C, strain BEM2 (second series), active compounds read low 1.02 | locus YER155C, strain BEM2, active compounds read low 1 | locus YER167W, strain BCK2, active compounds read low 1.01 | locus YFR010W, strain ubp6, active compounds read low 1.02 | locus YGL078C, strain dbp3, active compounds read low 1.01 | locus YGL086W, strain mad1, active compounds read low 1.01 | locus YGL167C, strain pmr1, active compounds read low 0.992 | locus YGL173C, strain kem1, active compounds read low 1.02 | locus YGL227W, strain vid30, active compounds read low 0.999 | locus YGL240W, strain doc1, active compounds read low 1.03 | locus YGL248W, strain PDE1, active compounds read low 0.998 | locus YGL253W, strain hxk2, active compounds read low 0.996 | locus YGR078C, strain PAC10, active compounds read low 0.971 | locus YGR135W, strain pre9, active compounds read low 1.01 | locus YGR229C, strain SMI1, active compounds read low 0.97 | locus YGR252W, strain gcn5, active compounds read low 0.984 | locus YHR013C, strain ard1, active compounds read low 0.987 | locus YHR027C, strain rpn1, active compounds read low 0.999 | locus YHR030C, strain SLT2, active compounds read low 1 and 0.973 | locus YHR079C, strain IRE1 (second series), active compounds read low 1.01 | locus YHR079C, strain IRE1, active compounds read low 0.973 | locus YHR094C, strain hxt1, active compounds read low 1.01 | locus YHR129C, strain ARP1, active compounds read low 1.01 | locus YHR142W, strain chs7, active compounds read low 1 | locus YHR200W, strain rpn10, active compounds read low 1.01 | locus YIL066C, strain RNR3, active compounds read low 1.01 | locus YIL073C, strain SPO22, active compounds read low 1.02 | locus YIL125W, strain kgd1, active compounds read low 1 | locus YIR030C, strain dcg1, active compounds read low 1.02 | locus YJL092W, strain hpr5, active compounds read low 1 | locus YJL095W, strain BCK1 (second series), active compounds read low 1 | locus YJL095W, strain BCK1, active compounds read low 1.01 and 0.972 | locus YJL115W, strain asf1, active compounds read low 0.992 | locus YJL129C, strain trk1, active compounds read low 0.996 | locus YJL134W, strain LCB3, active compounds read low 1 | locus YJL154C, strain vps35, active compounds read low 1.01 | locus YJL164C, strain tpk1, active compounds read low 0.968 | locus YJL166W, strain qcr8, active compounds read low 1.02 | locus YJL168C, strain set2, active compounds read low 1.01 | locus YJL187C, strain SWE1 (second series), active compounds read low 1.01 | locus YJR043C, strain POL32, active compounds read low 1.01 | locus YJR066W, strain TOR1, active compounds read low 0.937
